This is a sample that favours compounds with a hit; in the whole collection about 21% have one here.
IL-1B inflam inh = inflammasome signaling inhibition, IL-1 beta readout; hit rate 4.7% among 360,000; THP-1 LPS/ATP IL-1B secretion, AlphaLISA, 16 h; active compounds read low; AID 743279; activity change, % at 57.5 µM; in the data active = activity change below about -50%; inconclusive = mostly about -30% to -49%; also: % is scaled to controls: 0 for no effect and ±100 for the full control effect
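Secreted IL-1B measured by AlphaLISA bead assay after 16 h compound exposure of THP-1 cells; compounds (final up to 57.5 uM) added 1 h before LPS (250 ng/mL) and ATP (1.25 mM) stimulation; lower signal means less secretion.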
D3 antag = antagonists of human D3 dopamine receptor; hit rate 2.5% among 360,000; P35462; D3R cells, DiscoveRx beta-arrestin luminescence, antagonist mode; active compounds read low; AID 652054; max response, negative = inhibition, %; in the data active = max response below about -50%; inconclusive = no clear call, values can overlap the other calls; also: % is scaled to controls: 0 for no effect and ±100 for the full control effect
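Cells expressing the human receptor were seeded at 1500 cells/well, incubated overnight at 37 degrees C in 5% CO2, then exposed to library compounds with dopamine controls for 90 minutes at 37 degrees C before luminescent detection.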
DT40 TDP1 no CPT = qHTS for Inhibitors of human tyrosyl-DNA phosphodiesterase 1 (TDP1): qHTS in cells in absence of CPT; DT40 Tdp1-/- hTDP1 cells, no CPT, ATP luminescence, 48 h; Potency, µM (titrated, usually from 46.2 µM), for the others: at the highest dose activity change, negative = growth inhibition, usual class: inhibitors; hit rate 15% among 420,000; AID 686978, 2013; also: potency is read from the fitted curve at half-maximal effect; % is scaled to controls: 0 for no effect and ±100 for the full control effect; nearly all actives have a fitted effect of over 55% in size
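Camptothecin absent (DMSO only). Human TDP1-complemented DT40 knockout cells, 400 cells/well, 37 °C for minimum 48 hr; ATP measured via CellTiter-Glo, 30 min dark incubation, luminescence.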
TDP1 cell CPT = growth inhibition of DT40 Tdp1-/-;hTDP1 cells with camptothecin (screen for TDP1 inhibitors) | Potency, µM (highest dose often 46.2 µM), for the others: top-dose activity change, negative = growth inhibition, most hits filed as inhibitors | chicken DT40 Tdp1-/-;hTDP1 cells + 20 nM CPT, ATP luminescence, 48 h | hit rate 12% among 420,000; also: potency is read from the fitted curve at half-maximal effect; % is scaled to controls: 0 for no effect and ±100 for the full control effect; nearly all actives have a fitted effect of over 55% in size
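Chicken DT40 Tdp1-/- cells stably complemented with human TDP1 were seeded at 400 cells/well in medium containing 20 nM camptothecin, exposed to pin-transferred compounds, and grown at 37 °C for at least 48 hr. Viability was read as ATP luminescence.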
ClpP mod = qHTS Assay for Activators of ClpP; AID 651965, 2013; ATP-dependent Clp protease proteolytic subunit (Bacillus subtilis (strain 168)), P80244; Potency, µM (titrated, usually from 57.5 µM), for the others: at the top dose activity change, negative = active; purified B. subtilis ClpP, FRET peptide cleavage, 20 min; hit rate 1.9% among 340,000; active = well fitted falling curve with a large enough effect; inconclusive = small, poorly fitted or top-dose-only effect; inactive = no such curve, though single readings can be large or run the other way; also: potency is read from the fitted curve at half-maximal effect; the source files actives as falling curves though it sought activators and does not explain the sign; nearly all actives have a fitted effect of over 65% in size
Target sequence (P80244 whole entry, looked up): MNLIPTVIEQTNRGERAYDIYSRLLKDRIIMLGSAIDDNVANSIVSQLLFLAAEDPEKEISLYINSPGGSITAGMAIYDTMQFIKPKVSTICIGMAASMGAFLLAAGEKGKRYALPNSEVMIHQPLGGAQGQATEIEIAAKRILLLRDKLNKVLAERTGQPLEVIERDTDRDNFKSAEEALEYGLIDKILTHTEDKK
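ClpP 10 microg/mL final, pH 8 Tris/KCl buffer with BSA, glycerol, Tween-20; compound pinned in; FRET-FV substrate; RT 20 min; Ex320/Em430; ΔFRET vs ADEP 5.8 microM, DMSO, no enzyme.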
D3 ag = D3 dopamine receptor (human) agonism. D3R DiscoveRx beta-arrestin cells, luminescence, 90 min. max activation, %. hit rate 0.58% among 410,000. AID 652048; in the data active = max activation above about 30%; also: 0% is about no effect
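Agonist mode: compounds and dopamine controls were applied to plated cells for 90 min at 37 degrees C after an overnight attachment at 1500 cells/well. Luminescent read-out followed 30 - 60 minutes at room temperature with DiscoveRx detection reagent.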
An asterisk follows results filed as active. Unless noted, calls follow the shape of the dose curve; as a rule, active = well fitted inhibition curve with a large enough effect; inconclusive = small, poorly fitted or top-dose-only effect; inactive = flat fitted curve, though single readings scatter.

CCCCOC(=O)c1ccc(NC(=O)c2ccc3c(c2)CCN3S(=O)(=O)c2ccccc2)cc1 was read as DT40 TDP1 no CPT 7.31µM*, TDP1 cell CPT 5.8µM*, ClpP mod -10.0% and D3 ag -8.9.
Screening CCc1ccc(NC(=O)C2(c3cccs3)CCOCC2)cc1 returned DT40 TDP1 no CPT -29.6%, TDP1 cell CPT -9.1%, ClpP mod -4.2% and D3 ag -4.9.
Cn1c(=O)oc2cc(S(=O)(=O)NC(Cc3ccccc3)C(=O)Nc3ccc(F)c(Cl)c3)ccc21 (configuration not stated) was read as DT40 TDP1 no CPT -22.1%, TDP1 cell CPT -0.3%, ClpP mod -0.8% and D3 ag -0.1.
COc1ccccc1Nc1nnc(SCc2nnc(-c3cc(OC)c(OC)c(OC)c3)o2)s1 was read as IL-1B inflam inh -4.9, D3 antag 15.6, DT40 TDP1 no CPT 20.6µM*, TDP1 cell CPT 20.6µM*, ClpP mod -2.2% and D3 ag -6.1.
For COc1ccccc1Oc1ccccc1[N+](=O)[O-] the results were IL-1B inflam inh 9.4, D3 antag 18.4, DT40 TDP1 no CPT -1.6%, TDP1 cell CPT 4.8% and D3 ag 13.0.
Clc1cccc(CON/C=N/c2ncnc3sccc23)c1 was read as IL-1B inflam inh -11.8, D3 antag 39.0, DT40 TDP1 no CPT 10.3µM*, TDP1 cell CPT 18.4µM*, ClpP mod -3.5% and D3 ag -0.5.
For CN(C)S(=O)(=O)N1CCN(CC(O)COc2ccc(-c3ccccc3)cc2)CC1 (configuration not stated) the results were IL-1B inflam inh inconclusive, D3 antag 4.7, DT40 TDP1 no CPT 11.6µM*, TDP1 cell CPT 20.6µM*, ClpP mod -2.5% and D3 ag 12.5.
For COc1ccc(N(C)C(=O)Cn2cc(S(=O)(=O)N3CCN(c4ccccc4F)CC3)c3ccccc3c2=O)c(OC)c1 the results were DT40 TDP1 no CPT 23.1µM*, TDP1 cell CPT -28.1%, ClpP mod -12.5% and D3 ag -10.8.
For c1ccc(CCn2c(C3CC3)nc3ccccc32)cc1 the results were IL-1B inflam inh 7.6, D3 antag 12.8, DT40 TDP1 no CPT 25.9µM*, TDP1 cell CPT inconclusive, ClpP mod -0.8% and D3 ag 6.4.
CCOC(=O)C1CCN(C(=O)C(C)Sc2nnc3ccccn23)CC1 (configuration not stated) was read as IL-1B inflam inh -13.6, D3 antag 3.9, DT40 TDP1 no CPT -19.5%, TDP1 cell CPT -20.1% and D3 ag -20.3.
Cc1cc(C)nc(N2CCC(C(=O)Nc3cccc(C(F)(F)F)c3)CC2)n1 was read as IL-1B inflam inh 1.6, D3 antag -11.5, DT40 TDP1 no CPT 23.1µM*, TDP1 cell CPT inconclusive, ClpP mod inconclusive and D3 ag 0.5.
`CN(CC(=O)Nc1ccc(F)c(F)c1F)C(=O)c1ccc(-n2cncn2)cc1` gave IL-1B inflam inh 31.4, D3 antag 4.8, DT40 TDP1 no CPT 13.7%, TDP1 cell CPT -6.8%, ClpP mod -0.6% and D3 ag 5.5.
`COc1ccc(S(=O)(=O)Nc2cccc(F)c2)cc1C` gave IL-1B inflam inh 2.9, D3 antag 3.2, DT40 TDP1 no CPT -16.7%, TDP1 cell CPT -21.6%, ClpP mod -1.0% and D3 ag -3.9.
